Data published in PubChem BioAssay (NCATS).
Inconclusive results are not listed. Active and inactive are the calls of the source. The call rests on the fitted dose curve; in most records, active means well fitted cell-killing curve with a large enough effect; inconclusive means small, poorly fitted or top-dose-only effect, or effect the other way; inactive means flat fitted curve, though single readings scatter.

Key:
Assay in all cases: Primary qHTS to identify gynecologic anti-cancer compounds using libraries of approved drugs and bioactive compounds (AID 1345084); further: nearly all actives have a fitted effect of over 55% in size
[1] = test system: C33A; conditions: Gynecologic cancer cell panel viability, ATPlite luminescence, 48 h; series mostly up to 57.5 µM
In short: (§1)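 Five-concentration response, 48 h; readout is ATP-driven luciferase luminescence.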

[2] = test system: CAOV3; conditions: Gynecologic cancer cell panel viability, ATPlite luminescence, 48 h; series mostly up to 57.5 µM
In short: as §1

[3] = test system: CASKI; conditions: Gynecologic cancer cell panel viability, ATPlite luminescence, 48 h; series mostly up to 57.5 µM
In short: as §1

[4] = test system: Es-2; conditions: Gynecologic cancer cell panel viability, ATPlite luminescence, 48 h; series mostly up to 57.5 µM
In short: as §1

[5] = test system: HeLa; conditions: Gynecologic cancer cell panel viability, ATPlite luminescence, 48 h; series mostly up to 57.5 µM
In short: as §1

[6] = test system: Hek293T; conditions: Gynecologic cancer cell panel viability, ATPlite luminescence, 48 h, control line for the selectivity index; series mostly up to 57.5 µM
In short: as §1

[7] = test system: JEG-3; conditions: Gynecologic cancer cell panel viability, ATPlite luminescence, 48 h; series mostly up to 57.5 µM
In short: as §1

[8] = test system: OV90; conditions: Gynecologic cancer cell panel viability, ATPlite luminescence, 48 h; series mostly up to 57.5 µM
In short: as §1

[9] = test system: PA-1; conditions: Gynecologic cancer cell panel viability, ATPlite luminescence, 48 h; series mostly up to 57.5 µM
In short: as §1

[10] = test system: SKOV3; conditions: Gynecologic cancer cell panel viability, ATPlite luminescence, 48 h; series mostly up to 57.5 µM
In short: as §1

[11] = test system: Tov-21-G; conditions: Gynecologic cancer cell panel viability, ATPlite luminescence, 48 h; series mostly up to 57.5 µM
In short: as §1

[12] = test system: Tov112D; conditions: Gynecologic cancer cell panel viability, ATPlite luminescence, 48 h; series mostly up to 57.5 µM
In short: as §1
On the % scale 0 is the no-effect control and ±100 the full control effect.

CN(C(=O)Cc1ccccc1)C(CN1CCCC1)c1ccccc1 (stereo not drawn)
inactive: Potency [1] | Potency [2] | Potency [3] | Potency [4] | Potency [5] | Potency [6] | Potency [7] | Potency [8] | Potency [9] | Potency [10] | Potency [11] | Potency [12]

CCN1C[C@]2(COC)[C@H](O)C[C@H](OC)[C@]34[C@@H]5C[C@]6(O)[C@H](OC(=O)c7ccccc7)[C@@H]5[C@@](O)([C@H]([C@H](OC)[C@H]23)[C@@H]14)[C@@H](O)[C@@H]6OC
inactive: Potency [1] | Potency [2] | Potency [3] | Potency [4] | Potency [5] | Potency [6] | Potency [7] | Potency [8] | Potency [9] | Potency [10] | Potency [11] | Potency [12]

C[C@@H]1C(=O)O[C@H]2[C@H](O)[C@@]34[C@@H]5OC(=O)[C@@]3(O[C@@H]3OC(=O)[C@@H](O)[C@@]34[C@H](C(C)(C)C)[C@H]5O)[C@@]12O
inactive: Potency [1] | Potency [2] | Potency [3] | Potency [4] | Potency [5] | Potency [6] | Potency [7] | Potency [8] | Potency [9] | Potency [10] | Potency [11] | Potency [12]

COC(=O)C1(C)CCC(=O)C2(C)c3c(O)cc(C(C)C)cc3C(O)C(OC(C)=O)C12 (stereo not drawn)
inactive: Potency [1] | Potency [2] | Potency [3] | Potency [4] | Potency [5] | Potency [6] | Potency [7] | Potency [8] | Potency [9] | Potency [10] | Potency [11] | Potency [12]

COC(=O)[C@@]12C(=O)C(C)C(=O)[C@]1(C)C(C)=C[C@H]1[C@]3(C=O)CC[C@H](OC(C)=O)C(C)(C)[C@H]3CC[C@@]12C (stereo partly drawn)
inactive: Potency [1] | Potency [2] | Potency [3] | Potency [4] | Potency [5] | Potency [6] | Potency [7] | Potency [8] | Potency [9] | Potency [10] | Potency [11] | Potency [12]

COC(=O)N1CCN(C(=O)Cc2ccc(Cl)c(Cl)c2)[C@@H](CN2CCCC2)C1
inactive: Potency [1] | Potency [2] | Potency [3] | Potency [4] | Potency [5] | Potency [6] | Potency [7] | Potency [8] | Potency [9] | Potency [10] | Potency [11] | Potency [12]

C1=C2CCCN[C@H]2[C@@H]2C[C@H]1[C@H]1CCCCN1C2
inactive: Potency [1] | Potency [2] | Potency [3] | Potency [4] | Potency [5] | Potency [6] | Potency [7] | Potency [8] | Potency [9] | Potency [10] | Potency [11] | Potency [12]

CC(=O)OC1CC(O)C2(C)C(CC(OC(C)=O)C3(C)C2CCC2(C)C(c4ccoc4)C(=O)C4OC423)C1(C)C (stereo not drawn)
inactive: Potency [1] | Potency [2] | Potency [3] | Potency [4] | Potency [5] | Potency [6] | Potency [7] | Potency [8] | Potency [9] | Potency [10] | Potency [11] | Potency [12]

CC1C/C=C/C(O)C(O)CC/C=C/c2cc(O)cc(O)c2C(=O)O1 (stereo not drawn)
inactive: Potency [1] | Potency [2] | Potency [3] | Potency [4] | Potency [5] | Potency [6] | Potency [7] | Potency [8] | Potency [9] | Potency [10] | Potency [11] | Potency [12]

Oc1ccc2c3c1O[C@H]1[C@H](N(CCCl)CCCl)CC[C@@]4(O)[C@@H](C2)N(CC2CC2)CC[C@]314
inactive: activity change, negative = cytotoxicity [1] 3.36% [at 11.6 µM] | activity change, negative = cytotoxicity [2] 11.9% [at 11.6 µM] | activity change, negative = cytotoxicity [3] 18.4% [at 11.6 µM] | activity change, negative = cytotoxicity [4] 3.95% [at 11.6 µM] | activity change, negative = cytotoxicity [5] 1.82% [at 11.6 µM] | activity change, negative = cytotoxicity [6] 0.845% [at 11.6 µM] | activity change, negative = cytotoxicity [7] -5.35% [at 11.6 µM] | activity change, negative = cytotoxicity [8] 0.162% [at 11.6 µM] | activity change, negative = cytotoxicity [9] 6.51% [at 11.6 µM] | activity change, negative = cytotoxicity [10] 9.08% [at 11.6 µM] | activity change, negative = cytotoxicity [11] 6.96% [at 11.6 µM] | activity change, negative = cytotoxicity [12] 3.75% [at 11.6 µM]

C/C=C(\C)C(=O)OC1CC2C(C)(C)OC(=O)CC(OC(C)=O)C2(C)C2CC(OC(=O)C(C)C)C3(C)C(c4ccoc4)CC4OC43C12C (stereo not drawn)
inactive: Potency [1] | Potency [2] | Potency [3] | Potency [4] | Potency [5] | Potency [6] | Potency [7] | Potency [8] | Potency [9] | Potency [10] | Potency [11] | Potency [12]

C[C@@]1(C(=O)O)CC[C@]2(C)CC[C@]3(C)C4=CC(=O)c5cc(O)c(O)cc5[C@]4(C)CC[C@@]3(C)[C@@H]2C1
inactive: Potency [1] | Potency [2] | Potency [3] | Potency [4] | Potency [5] | Potency [6] | Potency [7] | Potency [8] | Potency [9] | Potency [10] | Potency [11] | Potency [12]

C=C[C@H]1[C@H](O[C@@H]2O[C@H](CO)[C@@H](O)[C@H](O)[C@H]2O)OC=C2C(=O)OCC[C@H]21
inactive: Potency [1] | Potency [2] | Potency [3] | Potency [4] | Potency [5] | Potency [6] | Potency [7] | Potency [8] | Potency [9] | Potency [10] | Potency [11] | Potency [12]

CCC(C)(OC(C)=O)C(=O)O[C@H]1[C@H](OC(C)=O)C[C@@H]2[C@@](C)([C@@H]3C[C@H]4C=CO[C@H]4O3)[C@H](C)C[C@H](OC(C)=O)[C@@]2(COC(C)=O)[C@@]12CO2 (stereo partly drawn)
inactive: Potency [1] | Potency [2] | Potency [3] | Potency [4] | Potency [5] | Potency [6] | Potency [7] | Potency [8] | Potency [9] | Potency [10] | Potency [11] | Potency [12]
